Hits are enriched below; roughly 2.3% of the tested compounds scored in any of these assays.
Chronic BCR inh: qHTS Assay to Find Inhibitors of Chronic Active B-Cell Receptor Signaling | ABC-DLBCL IkBa-CBG/CBR reporter, luminescence ratio, 4 h | Potency, µM (highest dose often 46.1 µM), for inactives: top-dose activity change, negative = inhibition, most hits filed as inhibitors | 340,000 compounds, 0.05% hits | AID 493014, 2011; active = well fitted inhibition curve with a large enough effect in the signal ratio, with a control signal flat, not every such curve was filed as active; inconclusive = small, poorly fitted or top-dose-only effect, or effect the other way, or a change in a side signal; the % refers to the signal ratio;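 note: plate controls were basal doxycycline-induced cells for no effect and cells given 10 µM MG132 for full effect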
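Doxycycline induced both beetle luciferases in TMD8 lymphoma cells; IKK-driven degradation limits the IkappaBalpha-fused green signal, while red luminescence normalises for cell number and nonspecific effects. Compounds tested up to 46 uM, 4 hrs.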
aSyn yeast inh: qHTS of alpha-syn Inhibitors | Yeast expressing alpha-synuclein, growth rescue, BacTiter-Glo, 24 h | Potency, µM (doses to about 46.1 µM), for the others: at the highest dose growth rescue (activation), hits mostly activators | 370,000 compounds, 0.14% hits | AID 652106, 2013; note: % of control where 0% means no effect; nearly all actives have a fitted effect of over 65% in size
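Rescue of yeast growth: cells expressing toxic alpha-synuclein, induced in galactose at OD600 0.02, incubated with compound 24 h at 30 C. ATP luminescence quantified growth; inhibitors of toxicity appear as activators.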
FUS yeast rescue: qHTS for Suppressors of FUS Proteinopathy: Primary screen using FUS-linked yeast assay. S. cerevisiae FUS-expressing, growth rescue, OD600, 24 h. Potency, µM (top dose mostly 76.6 µM), hits mostly activators. 390,000 compounds, 0.24% hits. AID 1347120, 2019;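 note: plate controls were DMSO vehicle for no effect and reference control for full effect; nearly all actives have a fitted effect of over 55% in size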
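Cultures pregrown in 2.5% raffinose medium are shifted to minimal medium containing 2% galactose to express toxic FUS. Compounds are tested at several concentrations. After 24hr at 30C, growth is quantified at 600 nm absorbance.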
Abeta yeast res: qHTS for compounds that reverse cellular toxicity of Amyloid beta (A-beta) peptide in yeast: Primary Screen; yeast expressing A-beta42, growth rescue, OD600, 48 h; response scale: 0% DMSO, 100% iron-clioquinol control; Potency, µM (highest dose often 46.1 µM), hits mostly activators; 410,000 compounds, 0.063% hits; AID 1347071, 2019; note: nearly all actives have a fitted effect of over 55% in size
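Yeast growth medium received pinned compounds, then yeast cells expressing toxic A-beta were added; plates incubated at 30 C for 48 hr. Growth read as absorbance at 600 nm, normalized to DMSO and equimolar FeCl3 plus clioquinol controls.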
uPA surface inh: qHTS for Inhibitors of Cell Surface uPA Generation; cell surface uPA generation assay, qHTS; Potency, µM (doses to about 38.3 µM), without a hit: at the highest dose activity change, negative = inhibition, hits mostly inhibitors; 330,000 compounds, 0.31% hits; AID 540303, 2011; active = well fitted inhibition curve with a large enough effect; inconclusive = small, poorly fitted or top-dose-only effect; inactive = no such curve, though single readings can be large or run the other way; tested in mouse RAW 264.7 cells; note: % is set by controls: 0 for no effect and ±100 for the full control effect; nearly all actives have a fitted effect of over 55% in size
TDP-43 yeast inh: qHTS of TDP-43 Inhibitors | TDP-43 expressing yeast growth rescue, BacTiter-Glo, 24 h | Potency, µM (titrated, usually from 46.1 µM), for the others: at the highest dose growth rescue (activation), most hits filed as activators | 410,000 compounds, 1.8% hits; note: % of control where 0% means no effect; nearly all actives have a fitted effect of over 50% in size
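Readout is BacTiter-Glo luminescence of cell growth, so inhibitors register as activators. TDP-43-expressing yeast at OD600=0.02 in galactose medium, after raffinose pregrowth to mid-log, were incubated with compound for 24 hr at 30 deg C.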
The depositor's hits bear a star; i = inactive; ? = inconclusive; · = no result shown; [ ] = remark or other dose. Unless noted, calls come from the whole dose curve; as a rule, active = well fitted curve in the direction sought with a large enough effect; inconclusive = small, poorly fitted or top-dose-only effect, or another doubt; inactive = no such curve, though single readings can be large; an effect the other way counts as inactive or inconclusive. Potency is the fitted concentration of half-maximal effect.

SMILES	Chronic BCR inh	aSyn yeast inh	FUS yeast rescue	Abeta yeast res	uPA surface inh	TDP-43 yeast inh
O=C(NCc1ccccc1)c1nc[nH]c1C(=O)NCc1ccccc1	?	1%	i	i	1%	-10%[0.397 µM]
CCN(CCO)c1nc(SC)nc2c1sc1nc(-c3ccco3)c3c(c12)CCC3	14%	8%	·	i	-3%	10µM*
CCC(C)N(C(=O)CSc1nnc(COc2ccccc2F)n1N)C1CCS(=O)(=O)C1 (stereo unspecified)	-20%	7%	i	i	3%	16%
CC(C)(C)c1ccc(NS(=O)(=O)c2ccc(N)cc2)cc1	-2%	16%	i	i	5%	0%
Cn1c(SCC(=O)Nc2ccc(C(=O)O)cc2)nc2scc(-c3ccccc3Cl)c2c1=O	0%	·	35µM*	i	4%	-1%
O=C(CCCn1c(=S)[nH]c2ccccc2c1=O)N1CCCCC1	?	8%	i	i	4%	1%
Nc1ccc(C#Cc2ccc3sc4ccccc4c(=O)c3c2)cc1	·	2%	i	i	9%	15%
Cc1ccccc1-c1cc(C(=O)NCc2ccc(OC(F)(F)F)cc2)n(CC2CC(c3cccnc3)=NO2)n1 (stereo unspecified)	-1%	16%	22µM*	i	3%	?
Cc1cccc(C)c1-n1nnnc1SCSc1nnnn1-c1c(C)cccc1C	?	1%	i	i	3%	-28%
Cc1cccc(-c2nnc3n2N=C(c2ccccc2Br)CS3)c1	?	7%	i	i	-6%	20µM*
COc1ccccc1CNC(=O)c1cc(-c2cc(F)ccc2OC(C)C)n[nH]1	·	15%	i	i	·	25µM*
O=C(COc1ccc([N+](=O)[O-])cc1)NNC(=O)Nc1ccccc1F	2%	0%	i	i	5%	-4%
Cc1[nH]c2ccc(C(=O)N3CCN(c4ccccc4F)CC3)cc2c1C	·	·	?	i	·	22µM*
CCc1ccc(NC(=O)CSc2nccn2-c2cccc(C)c2C)cc1	·	?	i	i	·	32µM*
CC(=O)N1CCCc2cc(S(=O)(=O)N(C)CC(=O)Nc3ccc(Cl)cc3C)ccc21	·	·	i	i	·	11%
Cc1cccc(CSCc2ccc(C(=O)NCCc3ccccc3)o2)c1	?	21%	i	i	·	35µM*
Cc1cccc[n+]1CCCCCCCCCC[n+]1ccccc1C	1%	1%	i	i	2%	-10%
Cc1cc(Br)c2c(c1)[C@](O)(c1cn(C)c3ccccc13)C(=O)N2C	·	0%	i	?	·	22µM*
CCN(C(=O)c1cc2c(=O)n3ccccc3nc2s1)C1CCCCC1	11%	1%	i	i	-4%	18µM*
CN(Cc1ccccc1C#N)S(=O)(=O)c1cccs1	2%	1%	i	i	0%	-23%
COc1ccc(S(=O)(=O)Cc2ccc(C(=O)N3CCN(c4cc(C)ccc4C)CC3)o2)cc1	-2%	0%	?	i	1%	?
Cc1nc(C)c(C(=O)Nc2cccc(C)c2C)s1	-1%	4%	i	i	-6%	11%
Cc1cc2nncn2c2ccccc12	?	2%	i	i	0%	6%
CCOc1ccccc1NC(=O)CSc1nnc(-c2ccco2)o1	-19%	0%	i	i	-18%	13µM*
O=C(CSc1nc2ccccc2c2c1CCCC2)N1CCOCC1	11%	?	i	i	-1%	10µM*
SMILES	Chronic BCR inh	aSyn yeast inh	FUS yeast rescue	Abeta yeast res	uPA surface inh	TDP-43 yeast inh
O=C(Nc1ccccc1Cl)c1cccs1	-4%	1%	i	i	-1%	?
Cc1ccc(S(=O)(=O)N2C[C@@H]3CCCC[C@@H]3[C@@H](C)[C@H]2c2cn(Cc3ccccc3)c3ncccc23)cc1	0%	1%	i	i	10µM*	6%
CC(=O)NC(c1cccc([N+](=O)[O-])c1)c1ccc2cccnc2c1O (stereo unspecified)	?	-3%	i	?	-13%	-8%
COc1cc(/C=C/C(=O)OCC(=O)Nc2ccc(Cl)cn2)ccc1O	-1%	-7%	i	i	?	-2%
O=C(OCC(=O)N1CCOCC1)c1ccc2[nH]c3c(c2c1)CCCC3	?	0%	i	i	2%	15%
Cc1cc2nc(C(C)(C)C)c(Cc3ccsc3)n2c(C)c1Br	·	-13%	i	?	·	13µM*
COc1cc(NC(=O)Cn2nc(C(F)(F)F)c3c2CCCC3)c(OC)cc1Cl	·	·	i	i	·	9%
COc1cccc(NC(=O)N2CCN(c3cccc(C)c3C)CC2)c1	-28%	0%	i	i	1%	13µM*
O=C(/C=C/c1ccc(Br)cc1)NC(=S)NNC(=O)c1ccco1	?	22µM*	i	i	-8%	5.6µM*
COc1cnn(C(C)(C)C)c(=O)c1Cl	1%	0%	i	i	·	-16%
CC(C)(C)c1cc(NC(=O)COC(=O)c2ccccc2O)n(-c2ccccc2)n1	·	5%	i	i	·	29%
COc1ccc([C@H]2CC(=O)C=C(c3ccc(Cl)cc3C)C2)cc1	-9%	-1%	?	i	-15%	18µM*
COc1cc(-c2cc3nc(NCc4cccs4)ccn3n2)cc(OC)c1OC	·	-22%	i	i	·	35µM*
COc1cc2nc(/C=C/c3cc(OC)c(OC)c(OC)c3)sc2cc1SC	?	-3%	?	i	-9%	-22%
CCCCn1c(CNC(=O)c2cccs2)nc2ccccc21	-10%	12%	i	i	1%	21%
CCn1c(CC(=O)Nc2ccc(Cl)cc2)nnc1SCC(=O)N1CCOCC1	6%	0%	i	i	1%	-1%
Cc1cccc(-c2cc(NC(=O)c3ccccc3C)n(-c3ccccc3)n2)c1	·	·	i	i	·	20µM*
Cc1ccc(S(=O)(=O)NCCc2sc3nc(-c4ccccc4)nn3c2C)cc1C	?	·	i	?	·	13µM*
Cc1cccc(CSCCNC(=O)COc2ccc(Cl)cc2)c1	?	9%	i	i	-2%	?
